From PubChem BioAssay AID1825 (The Scripps Research Institute Molecular Screening Center, 2009) come the findings set out here.

About 2,300 (0.79%) of roughly 290,000 compounds were called active. Rule as the data show it: active = inhibition above about 22%; inactive = the rest. Only a selection was taken, and actives are over-represented in it overall.

This assay can be described thus: cytotoxicity in IEC-6 intestinal epithelial cells, primary screen, cytotoxicity control for KLF5 inhibitor project, cell-based, luminescence (AID 1825).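 Also: 0% = plate median of test compound wells and 100% = cytotoxic reference compound wells.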 The settings on record: IEC-6 cytotoxicity, luminescence viability; at 5 µM; active compounds read high.
For the molecule `COc1ccccc1N1CC(C(=O)Nc2nnc(SCC(=O)NCC3CCCO3)s2)CC1=O` (configuration not stated), the inhibition (commonly the relative decrease from the control value, in per cent) was 5.1% (inactive).

In the case of `O=C(CN1C(=O)C2C3C=CC(C3)C2C1=O)NCCc1ccccc1Cl` (configuration not stated), the inhibition is -1.9% (inactive).

For `Cc1cccc(CS(=O)(=O)c2ncc(Cl)c(C(=O)Nc3ccc(F)cc3)n2)c1`, the inhibition was 77.4% (active).

For `N#CC(C(=O)c1ccc(S(=O)(=O)N2CCCCCC2)cc1)c1nc2ccccc2[nH]1` (configuration not stated), the inhibition is 3% (inactive).

As for `CCCCCCn1c(CN2CCCCC2)nc2c1c(=O)n(C)c(=O)n2C`, the inhibition was -2.7% (inactive).

In the case of `COC(=O)c1c(NC(C)=O)sc(C(=O)Nc2ccccc2OC)c1C`, the inhibition is -1.2% (inactive).

On to `Cc1cnc(NC(=O)c2ccc(Cl)nc2)s1`, for which the inhibition was -6.8% (inactive).

For `CCc1ccc2[nH]c(=O)c(Cc3ccccc3)c(O)c2c1`, the inhibition was -0.4% (inactive).

Take `CSc1nc(N(C)NC(=O)c2cccc(C)c2)c2ccccc2n1`: the inhibition is 94.6% (active).

As for `Cc1ccc(NS(=O)(=O)c2ccc(F)cc2)nc1`, the inhibition is 1.3% (inactive).

With `Cc1cccc(C(=O)NCCCN(C)CCCNC(=O)c2cccc(C)c2)c1`, the inhibition is -0.9% (inactive).

`COc1ccc(C)cc1Nc1nc(C)nc2c1oc1ccccc12`: the inhibition was 34.1% (active).

As for `Cn1cccc1/C=N/NC(=O)CNc1cccc2ccccc12`, the inhibition is 47.6% (active).

In the case of `CCCCNc1nc2c(c(=O)n(C)c(=O)n2C)n1Cc1cccc(OC)c1`, the inhibition is 25.1% (active).

With `O=C(O)CN1CCN(C(c2ccccc2)c2ccccc2)CC1`, the inhibition is -7.1% (inactive).

As for `O=C(Nc1nc2ccc([N+](=O)[O-])cc2s1)c1ccc(S(=O)(=O)N2CCCc3ccccc32)cc1`, the inhibition was 2.9% (inactive).

As to `COc1cc(C(=O)OC2CCOC2=O)c([N+](=O)[O-])cc1OC` (configuration not stated), the inhibition was -4% (inactive).

In the case of `Clc1ccc(N/N=C/c2cccs2)nn1`, the inhibition was -1.4% (inactive).

Regarding `O=C(Nc1cccc2cccnc12)c1cccc(Cl)c1`, the inhibition was 7.6% (inactive).

For `COc1ccc(-c2nc3n(c(=O)c2C#N)CCS3)c(OC)c1`, the inhibition is 1.6% (inactive).

With `Cc1cccc(C(=O)N2CCN(S(=O)(=O)N3CCCCC3)CC2)c1`, the inhibition is -0.2% (inactive).

As to `COc1ccc(N2C(=O)C(Cc3ccccc3)NC2=S)cc1` (configuration not stated), the inhibition was 3.8% (inactive).

Regarding `CCOc1c(Nc2cccc(Cl)c2)c(=O)c1=O`, the inhibition is 23.4% (active).

For the molecule `Fc1ccc2[nH]c3c(N4CCN(Cc5ccc6c(c5)OCO6)CC4)ncnc3c2c1`, the inhibition was 19.7% (inactive).

In the case of `CN(C(=O)CN1C(=O)S/C(=C\c2ccccc2F)C1=O)C1CCS(=O)(=O)C1` (configuration not stated), the inhibition is -4.8% (inactive).

For the molecule `CC(=O)NC1=NN(C(C)=O)C(C)(c2ccc(Cl)s2)S1` (configuration not stated), the inhibition is 23.7% (active).

For the molecule `Cc1ccc(S(=O)(=O)N2CCN(C)CC2)cc1`, the inhibition is -1.1% (inactive).

In the case of `COc1ccccc1Nc1ncnc2c1oc1ccccc12`, the inhibition is -0.2% (inactive).

For the molecule `COc1ccccc1C1C2=C(COC2=O)Nc2cc3c(cc21)OCO3` (configuration not stated), the inhibition is 92.2% (active).

For the molecule `CCC(CC)C(=O)Nc1c2c(nn1-c1ccc(C)cc1)CS(=O)(=O)C2`, the inhibition was -3% (inactive).

For `O=C(NCCCn1ccnc1)c1cc(Br)c(Br)s1`, the inhibition was -4.3% (inactive).

For `O=C(N/N=C/c1coc2ccccc2c1=O)c1cc2ccccc2o1`, the inhibition is 4.7% (inactive).

`COc1ccccc1NC(=O)c1ccc(C)s1`: the inhibition was 34.8% (active).

On to `Cc1cc(-c2ccc(C)c(S(=O)(=O)NCCCN(Cc3ccccc3)C(C)C)c2)on1`, for which the inhibition is 6.1% (inactive).

Take `COc1ccccc1-c1nnc(NC(=O)c2cccc(N3C(=O)CCC3=O)c2)o1`: the inhibition was -5.8% (inactive).

In the case of `CCCC(=O)Nc1nc2ccc(NC(=O)c3c(F)c(F)c(OC)c(F)c3F)cc2s1`, the inhibition is 76.8% (active).

Consider `COc1ccc(NC(=O)/C(Cl)=C(/Cl)S(=O)Cc2ccc(C)cc2)cn1` (configuration not stated), for which the inhibition is 99.6% (active).

Take `Cc1cccc(N(C(=O)Cn2nnc(-c3ccc(C)o3)n2)C(C(=O)NC2CCCC2)c2ccncc2)c1` (configuration not stated): the inhibition was -3.9% (inactive).

Regarding `COc1cc(/C=C(\C#N)c2nc3ccccc3[nH]2)ccc1O`, the inhibition is 2% (inactive).

In the case of `COC1=C(N2CCOCC2)C(=O)c2ccccc2C1=O`, the inhibition is -1.6% (inactive).

Regarding `COc1ccc(C(=O)Nc2cc(C)c(NC(=O)c3ccccc3OC)cn2)cc1`, the inhibition is -2.8% (inactive).

`Cc1ccc(Nc2nc(N3CCOCC3)nc(N3CCOCC3)n2)cc1Cl`: the inhibition was 68.1% (active).

Take `CSc1nnc(NC(=O)c2nc(S(=O)(=O)Cc3ccc(C)cc3)ncc2Cl)s1`: the inhibition is 55% (active).

Take `CCC(=C/c1sc2ccc3ccccc3c2[n+]1C)/C=C1\Sc2ccc3ccccc3c2N1C`: the inhibition was 32.2% (active).

Turning to `Cn1cc(CNC(=O)c2ccc(OC3CCN(Cc4ccccn4)CC3)cc2)cn1`, the inhibition is 5.4% (inactive).

For the molecule `Cc1ccccc1NC(=O)c1ccccc1NS(=O)(=O)c1cccc2cccnc12`, the inhibition was -2.7% (inactive).

Turning to `COc1ccc(Nc2cc(Cl)ccc2C(=O)O)cn1`, the inhibition was -1.3% (inactive).

On to `Cc1nc2sccn2c(=O)c1S(=O)(=O)NCCc1ccccc1`, for which the inhibition was -0.1% (inactive).

With `Cc1ccc(N2C(=O)C(Cc3ccccc3)NC2=S)cc1` (configuration not stated), the inhibition was 24.6% (active).

With `CC(C)=CCN1CCN(Cc2cc3ccccc3[nH]2)CC1CCO` (configuration not stated), the inhibition was 1.5% (inactive).

Take `COC(=O)c1ccc(NC(=O)CSc2nncn2-c2cccnc2)cc1`: the inhibition is 0.4% (inactive).

Take `CN1C(=O)[C@H]2[C@@H](C3CC3)N3C(=O)CN(Cc4ccccc4)C(=O)[C@@]3(C)[C@H]2C1=O`: the inhibition is -1.7% (inactive).

As to `Cc1cc(C(=O)OCC(=O)NCc2ccco2)c(C)n1-c1ccccc1`, the inhibition is 33.2% (active).

Turning to `COc1ccccc1Oc1ccc(N2CC(C(=O)OCC(=O)c3ccc(F)cc3)CC2=O)cc1` (configuration not stated), the inhibition is -7.2% (inactive).

For `CC(C)(C)NS(=O)(=O)c1ccc(NC(=O)C2CCCO2)cc1` (configuration not stated), the inhibition was -5% (inactive).

In the case of `O=C(CSc1ncn[nH]1)N/N=C/c1ccc(F)cc1`, the inhibition was 2.8% (inactive).

In the case of `COc1ccc(-c2csc(NC3OC(=O)c4ccccc43)n2)cc1` (configuration not stated), the inhibition was 18.7% (inactive).

In the case of `Cc1ccc(OCCOc2cccc(/C=N/NC(N)=O)c2)cc1`, the inhibition is 3.9% (inactive).

Take `CC(C)OC(=O)CN1C(=O)c2ccccc2C1=O`: the inhibition was 1.2% (inactive).

Turning to `CN(C)CCNC(=O)c1[nH]nc2c1CCc1ccccc1-2`, the inhibition is -3.9% (inactive).

For `COC(=O)NC1(C(F)(F)F)NC(=O)N(C2CCCCC2)C1=O` (configuration not stated), the inhibition is 1.9% (inactive).

As to `COc1ccc(CCNS(=O)(=O)c2cn(C)nc2C)cc1`, the inhibition was 3% (inactive).

Regarding `O=C(Nc1cccc(NC(=O)c2ccccc2[N+](=O)[O-])c1)c1ccccc1Cl`, the inhibition was 8% (inactive).

With `CCCc1nc(NCc2ccc3c(c2)OCO3)c2nnn(Cc3ccccc3Cl)c2n1`, the inhibition is 0.3% (inactive).

On to `Cc1cc(Nc2ccc(Cl)cc2)nc(N2CCOCC2)n1`, for which the inhibition was 11.5% (inactive).

As to `Cc1cccc(OCc2ccc(C(=O)Nc3ccc(F)cc3)cc2)c1`, the inhibition is 0.7% (inactive).

For the molecule `Cc1cccc(N2C(=O)c3cccnc3C2=O)c1`, the inhibition was 3.1% (inactive).

For the molecule `Cc1ccc(-n2c(SCC(=O)Nc3ncc(Cl)cc3Cl)nc3ccccc32)cc1`, the inhibition is 61.4% (active).

In the case of `Cc1cc(C)nc(SCC(=O)c2ccc(Cl)cc2)n1`, the inhibition was -2.2% (inactive).

As for `COc1ccc(C23NCCN2C(=O)c2ccccc23)cc1` (configuration not stated), the inhibition was 1.3% (inactive).

Turning to `COc1ccc(N2CC(C(=O)N[C@@H](C)C(=O)N3CCCCC3)CC2=O)cc1` (some centres not stated), the inhibition is 4.5% (inactive).

In the case of `Cc1cccc(NC(=O)c2nc(S(=O)(=O)Cc3ccccc3)ncc2Cl)c1`, the inhibition is 88.2% (active).

As for `CCn1ccnc1CN(C)C(=O)c1cc(COc2ccc(Cl)cc2OC)on1`, the inhibition is 1.4% (inactive).

As for `O=c1cc(-c2ccccc2)[nH]c2cc(F)ccc12`, the inhibition was 80.7% (active).

On to `COc1ccccc1N1CCN(S(=O)(=O)c2ccc3c(c2)NC(=O)CS3)CC1`, for which the inhibition was 2.9% (inactive).

Consider `CCOC(=O)c1c(C)[nH]c(C)c1S(=O)(=O)N(C)CC(=O)Nc1ccccc1C`, for which the inhibition is -0.8% (inactive).

For the molecule `C=C(C)Cn1c(C)cc(C)c(S(=O)(=O)c2ccccc2C)c1=O`, the inhibition is -2.1% (inactive).

As for `O=C(CCN1C(=O)C2C3C=CC(C3)C2C1=O)Nc1ccccc1F` (configuration not stated), the inhibition was -2.4% (inactive).

For the molecule `COc1ccc2[nH]cc(/C=C(/C#N)S(=O)(=O)c3ccccc3)c2c1`, the inhibition was -0.2% (inactive).

On to `Cc1ccc(SCCC(=O)OCC(=O)Nc2ncc(Cl)cc2Cl)cc1`, for which the inhibition was -3.3% (inactive).

Consider `Cc1cc(C)nc(S/C=C/C(=O)c2ccccc2)n1`, for which the inhibition is 31.5% (active).

`O=C(COC(=O)c1cc(S(=O)(=O)N2CCCCC2)ccc1Cl)NCc1ccco1`: the inhibition is 6.2% (inactive).

With `C=Cc1ccc(C(=O)N2CCCC(CCC(=O)N3CCN(c4ccccn4)CC3)C2)cc1` (configuration not stated), the inhibition is -8.1% (inactive).

Take `COc1ccc(NC(=O)c2cccc(Cl)c2)c[n+]1[O-]`: the inhibition is 2.7% (inactive).

`CC(NC(=O)COc1cccnc1[N+](=O)[O-])c1ccc(Cl)cc1Cl` (configuration not stated): the inhibition was -1.6% (inactive).

Turning to `CCOC(=O)/C=C/C(=O)OCC(=O)NC(c1ccccc1)c1ccccc1`, the inhibition is 50.9% (active).

On to `COc1ccc2cc(S(=O)(=O)Nc3ccccn3)ccc2c1`, for which the inhibition was 1.9% (inactive).

Regarding `Cc1nn(CC(=O)N2CCCCC2)c(=O)c2nn(-c3ccccc3)c(C)c12`, the inhibition was -5.3% (inactive).

For `Cc1ccc(C(=O)CCC(=O)N(C)CC(=O)Nc2c(Cl)cccc2Cl)cc1`, the inhibition is 1.7% (inactive).

`CCOc1ccc(NC(=O)c2nc(SCC)ncc2Cl)cc1`: the inhibition was 12.7% (inactive).

Turning to `CCOC(=O)C1CCN(C(=O)/C=C/c2cc(OC)c(OC)c(OC)c2)CC1`, the inhibition is -2.6% (inactive).

Take `O=C(COc1ccc(Cl)cc1)Nc1ccc2oc(=O)ccc2c1`: the inhibition is -4.8% (inactive).

Consider `Cc1ccc(N/C=C/C(=O)c2ccccc2)cc1C`, for which the inhibition is 0.5% (inactive).

`Cc1cccc(N2C(=O)N3[C@H](c4ccc(F)cc4)[C@@H]4C(=O)N(C5CCCCC5)C(=O)[C@@H]4[C@]3(Cc3ccccc3)C2=O)c1`: the inhibition was -6% (inactive).

In the case of `CCC(Cc1ccccc1)NS(=O)(=O)c1ccc2c(c1)NC(=O)CS2` (configuration not stated), the inhibition was 2.9% (inactive).

Turning to `Cc1cccc(NC(=O)c2sc(-c3ccccc3)nc2-c2ccc([N+](=O)[O-])cc2)c1`, the inhibition is -10% (inactive).

Take `Cc1ccc(NC(=O)C(C)c2cccc(C(=O)c3ccccc3)c2)cc1` (configuration not stated): the inhibition was 3.2% (inactive).
